Results on 88 molecules are retold here after PubChem BioAssay AID687014 (The Scripps Research Institute Molecular Screening Center, 2013).

Hit rate of the full screen: of about 370,000 compounds, about 6,800 (1.8%) were called active.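 The calls were made as follows: active = activation above a cutoff set at the mean of all screened compounds plus 3 SD (cut at about 10% in these data); inactive = the rest.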 Only a selection was taken, and actives are over-represented in it overall.

In this test the test system is Nuclear hormone receptor DAF-12 (Heterodera glycines), GAL4 fusion. Nature of the test: hgDAF-12 GAL4 fusion reporter activation – cell-based, luminescence, HEK293, UAS-luciferase, primary screen (AID 687014).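 Also: 0% = DMSO wells and 100% = sodium butyrate wells.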 The conditions noted are these: HEK293 GAL4-hgDAF12 UAS-luciferase reporter, agonist luminescence; at 6.8 µM; hits give high values; normalized to butyrate control. On the technique in general: A reporter such as luciferase makes a cellular process visible.
With `CC1CC(=NNC(=O)C2COc3ccccc3O2)CC(C)(C)C1` (stereo not drawn), the activation is 3.29% (inactive).
Under `N/C(=N\OC(=O)CC1CCCCC1)c1ccccc1` stands 0.73% (inactive); under `Cc1ccc(C(=O)Nc2ccc3c(c2)OCCO3)cc1S(=O)(=O)N1CCOCC1`, 11% (active).
For `O=C1NC[C@@H](Cc2ccc(O)cc2)N(CCc2cccc(F)c2)C1=O`, the activation is 18.6% (active).
As to `CN(CCc1ccccc1)C(=O)Cn1nc(-c2ccccc2)ccc1=O`, the activation was 1.22% (inactive).
Next, `Cc1cccc(/C(N)=N/OC(=O)c2ccccc2Cl)c1`: 22.6% (active); `N#Cc1ccc(C2=CC(=O)C[C@H](c3ccc(Cl)cc3)C2)cc1`: -2.41% (inactive).
Next, `CCOC(=O)c1csc(CCNC(=O)c2oc3c(Cl)cc(C)cc3c2C)n1`: 1.98% (inactive).
On to `CCCC1(C(=O)OCC)NC(c2ccc(N(C)C)cc2)C2C(=O)N(c3ccc4c(c3)OCCO4)C(=O)C21` (stereo not drawn), for which the activation was -2.1% (inactive).
As to `CC(NC(=O)c1ccco1)C(=O)Nc1nc(-c2ccccn2)cs1` (stereo not drawn), the activation is 1.66% (inactive).
Next, `O=C(CSc1nc2sc3c(c2c(=O)n1-c1ccccc1)CCCC3)NN=Cc1ccc(OCc2ccccc2)cc1`: 4.38% (inactive); `Cc1c(C(C)c2ccccc2O)[nH]c2ccccc12` (stereo not drawn): 2.99% (inactive); `O=C(NCCc1c[nH]c2ccccc12)c1cc2ccccc2oc1=O`: 14.6% (active).
Under `COc1ccc(NCc2nnc(SCc3ccccc3)n2-c2ccc(OC)cc2)cc1` stands 1.53% (inactive); under `Cc1ccc(SCCSc2ncccn2)cc1`, 17.8% (active).
Take `CC(C)Nc1nnc(SCC(=O)c2c[nH]c3ccccc23)s1`: the activation is -0.17% (inactive).
`COc1ccc(CN2C/C(=C/c3ccccc3)N3C(=O)C[C@@H](c4ccccc4)N=C23)c(OC)c1`: the activation is 1.14% (inactive).
As to `CSCC[C@H](NC(=O)OC(C)(C)C)C(=O)N/N=C/c1cc2ccc(C)cc2nc1Cl`, the activation is -1.8% (inactive).
Take `O=c1c2c(nc3n1CCCCC3)sc1c(O)cccc12`: the activation is 12.6% (active).
Under `C=CCN1[C@H](CC(C)C)COc2cccc(N3CCCC3)c2S1(=O)=O` stands 1.57% (inactive); under `Cc1ccc(Cn2cc(COC(=O)N(C)Cc3ccccc3)nn2)cc1`, 0.1% (inactive).
In the case of `COC(=O)[C@]12C[C@H](CC(=O)NCCC(C)C)C(=O)N(CCc3ccc(OC)c(OC)c3)C1=C[C@H](C(C)(C)C)O[C@@H]2C`, the activation was 0.69% (inactive).
Next, `C/C=C/c1ccc(OCCOc2ccc(C=O)cc2OC)c(OC)c1`: 1.06% (inactive); `Cc1ccc(OCCCC(=O)Nc2ccc3c(c2)OCCO3)cc1`: -2.83% (inactive).
As to `C/C(=N\NC(=S)Nc1ccc(C)cc1)c1cc2ccccc2o1`, the activation was 0.54% (inactive).
As to `Fc1ccc(-c2ccc(CNCc3ccccn3)o2)cc1Cl`, the activation was -0.65% (inactive).
Under `CSCCC(NC(=O)c1ccco1)C(=O)NCCc1ccc(F)cc1` (stereo not drawn) stands 0.46% (inactive).
In the case of `CN1OC[C@@H]2CN(C(=O)c3ccc(-c4ccccc4)cc3)[C@H](c3ccc(-c4cccc(F)c4)cc3)C[C@@H]21`, the activation was 2.92% (inactive).
Turning to `O=C(CCCCCN1C(=O)C2C3C=CC(C3)C2C1=O)Nc1ccccc1` (stereo not drawn), the activation is 8.92% (inactive).
Under `COc1ccc(C2=NN(C(=O)c3ccccc3C(=O)O)C(c3ccccc3O)C2)cc1` (stereo not drawn) stands 16.4% (active); under `O=C(CN1CCN(c2ccc(O)cc2)CC1)Nc1ccc(-c2ccccc2)cc1`, 0.81% (inactive); under `CCOC(=O)[C@]12CCCCC/C=C\1N(Cc1ccc(OC)cc1)C(=O)[C@H]2CC(=O)N1CCOCC1`, 4.14% (inactive).
Take `CC(C)(C)c1ccc(S(=O)(=O)NCC2CCN(C(=O)C(=O)c3cc4ccccc4o3)CC2)cc1`: the activation was -2.12% (inactive).
Take `Cc1ccc(C)c(CN2CCC(CNC(=O)C3CCCN(c4ncnc5c4nc4n5CCCCC4)C3)CC2)c1` (stereo not drawn): the activation was -0.85% (inactive).
Under `c1csc(-c2nnc(SCc3nc4ccccc4[nH]3)o2)c1` stands -0.48% (inactive); under `Cc1ccc(-c2csc(-c3c[nH]c4ccccc34)n2)cc1`, 13.1% (active).
As to `CC[C@H](C)[C@H]1CNC(=O)C(=O)N1CC1CCN(CCc2ccc(OC)c(OC)c2)CC1`, the activation was -1.21% (inactive).
Take `COc1cccc(C(O)c2nc(-c3ccc(C)c(C)c3)cs2)c1` (stereo not drawn): the activation was -0.02% (inactive).
`CC(C)(C)OC(=O)N[C@H](C(=O)OC(C)(C)C)c1ccc(Br)cc1`: the activation was 2.51% (inactive).
`COc1ccc(-c2cn3ccc(C)cc3n2)cc1`: the activation was 14.2% (active).
Next, `O=C(Cn1c(-c2cncs2)nc2ccccc21)NC1CCCC1`: 0.16% (inactive); `CCC(=O)c1c(CC)c2n3c1=CC[C@H]3CC(Br)C=2` (stereo partly drawn): -0.81% (inactive).
Next, `Nc1ccc(-c2nnc(-c3ccccc3)o2)cc1`: 10.4% (active); `CCCCOCCCNC(=O)C[C@H]1C[C@@]2(C(=O)OC)C(=C[C@H](COCc3ccccc3)O[C@@H]2C)N(Cc2cccc3ccccc23)C1=O`: 5.41% (inactive).
Under `COCc1cc(C)nc(SCC(=O)Nc2cccc(C)c2)c1C#N` stands 0.86% (inactive); under `CC(C)CNc1cccc2c1S(=O)(=O)N(Cc1cn(Cc3ccccc3C(F)(F)F)nn1)Cc1ccccc1O2`, -3.87% (inactive).
For `COC(=O)c1cccc(Cn2ccc3ccc(-c4ccc5ccn(C(=O)C6CCCCC6)c5c4)cc32)c1`, the activation was 3.04% (inactive).
As for `N=c1c2c3c(sc2nc2n1CCCCC2)CCCC3`, the activation was 2.26% (inactive).
Under `C=CC1=CCN(S(=O)(=O)C(C)(C)C)[C@@H]1CCO` stands 1.1% (inactive); under `O=C(COC(=O)c1cccc(Cl)c1)NC(=O)NCc1ccccc1`, 0.55% (inactive); under `COc1cc(OC)cc(-c2cc3ccc(F)cc3cn2)c1`, 8.86% (inactive).
For `O=C(O)c1ccc2c(c1)C(=O)N(c1ccc(/C=C/C(=O)c3ccccc3)cc1)C2=O`, the activation is 14.1% (active).
Consider `CCCc1ccc(OCc2ccc(C(=O)N/N=C/c3cccc([N+](=O)[O-])c3)o2)c(OC)c1`, for which the activation was 0.57% (inactive).
Under `CC(C)c1cc(NCc2ccccn2)n2c(nc3ccccc32)c1C#N` stands 3.15% (inactive); under `Cc1ccc2[nH]c(=O)c(CN(CC3COCCO3)C(=O)Nc3ccccc3C)cc2c1` (stereo not drawn), -1.5% (inactive); under `CC1C/C(=N/NC(=O)c2cccs2)CC(C)(C)C1` (stereo not drawn), 14% (active).
Under `O=C1CC[C@@]23CCCN2C(=O)CCC[C@H]3[C@H]1Cc1ccccc1` stands -4.37% (inactive); under `COc1ccc(C(=O)CSc2nnnn2C)c(OC)c1`, 1.57% (inactive).
As for `O=C(CSc1nnc(-c2ccccc2)n1Cc1ccco1)Nc1ccccc1-c1ccccc1`, the activation was 0.11% (inactive).
Turning to `COc1ccc(/C(N)=N/OC(=O)Oc2ccccc2)cc1`, the activation was 1.76% (inactive).
As for `CN(C)S(=O)(=O)c1cccc(C(=O)N/N=C\c2ccco2)c1`, the activation was 3.58% (inactive).
In the case of `Cc1ccc(-n2c(SCC(=O)Nc3ccc(S(=O)(=O)Nc4nccs4)cc3)nnc2-c2ccccn2)cc1`, the activation was -1.35% (inactive).
Under `Cc1cc(C)cc(N(CC(=O)NC2CCCC2)C(=O)CCC(=O)Nc2cc(C)on2)c1` stands -1.1% (inactive).
For the molecule `COc1ccccc1Oc1ccc(N/C=C2/CCCC2=O)cc1`, the activation is 2.59% (inactive).
As to `COC(=O)c1c(C(=O)OC)c(-c2cccc(C)c2)n2c1CS(=O)C2` (stereo not drawn), the activation is 2.79% (inactive).
Next, `CCC(=O)NC(=Nc1nc2ccccc2s1)NC(=O)CC`: 12.5% (active).
Under `O=C(c1ccc(Cl)cc1)n1cnc2ccccc21` stands 0.03% (inactive); under `CC(=O)OCCN1CCCC12CCC(c1ccccc1)CC2` (stereo not drawn), -0.9% (inactive); under `CC(C)(C)n1nc(C2CC2)c(Br)c1NC(=O)c1ccccc1F`, -1.55% (inactive).
Next, `CCc1ccc(CNC(=O)CCc2nc(-c3cccs3)no2)cc1`: 1.81% (inactive).
For `O=C(COC(=O)c1cc(=O)[nH]c2ccccc12)NCc1cccc(Cl)c1`, the activation was 0.1% (inactive).
As for `Clc1ccc(Cc2nnc(-c3cccs3)o2)cc1`, the activation was 12.7% (active).
Next, `CSc1ccc(C=Nn2c(-c3ccc(F)cc3)n[nH]c2=S)cc1`: -2.14% (inactive).
Next, `Clc1ccc(C(Cn2ccnc2)OCc2ccsc2Cl)c(Cl)c1` (stereo not drawn): -0.6% (inactive); `COc1ccc(/C=C2/C(=O)OCc3cc(OC)c(OC)cc32)c(OC)c1`: -3.92% (inactive).
Next, `Cc1ccc(S(=O)(=O)NCC(=O)Nc2ccc3c(c2)OCCO3)cc1`: -3.96% (inactive); `C=CCc1c(C)nc2cc(-c3ccccc3)[nH]n2c1=O`: 11.2% (active); `Cn1nc(-c2ccccc2)c(CSc2cccc(Cl)c2)c1Cl`: -1.11% (inactive).
`COc1ccc(/C=C2\N=C3CCCN3C2=O)cc1`: the activation is 13% (active).
Next, `CCCC1CCC2(CCCN2CCOC(=O)NCc2ccccc2)CC1` (stereo not drawn): -0.9% (inactive); `O=C(N[C@H](C(=O)N1CCC[C@H]1C(=O)NCCc1ccccc1Cl)c1ccccc1)c1ccccc1`: -3.35% (inactive).
Consider `C=CS(=O)(=O)N(Cc1nnn(Cc2ccccc2)c1Br)[C@H](C(=O)OC)C(C)C`, for which the activation is -3.42% (inactive).
Next, `C=CCN=C1NC(c2ccccc2)C(C(=O)OC)=C(C)N1Cc1ccc(C(F)(F)F)cc1` (stereo not drawn): 0.51% (inactive); `O=C(NCCc1ccco1)c1ccc(OCc2cn3ccccc3n2)cc1`: 5.95% (inactive); `O=C(C(=O)N1CCC(CNC(=O)c2cccnc2Cl)CC1)c1cccs1`: 1.44% (inactive).
For `CC(C)(C)C1CCC(=NNC(=O)c2cc(-c3ccccc3)n[nH]2)CC1` (stereo not drawn), the activation is 6.27% (inactive).
Next, `Cc1cccc(NC(=O)c2ccc3ccccc3n2)n1`: 14.8% (active); `COc1ccc(/C=C/C(=O)OCC(=O)Nc2cccc(Oc3ccccc3)c2)c(OC)c1`: 2.49% (inactive).
